STAT3 SMM = binders of human STAT3; P40763; actives 0.2% (n = 17,000); Small molecule microarray, His-STAT3 binding, anti-His fluorescence; calls only; AID 624138;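 active = compounds whose four printed spots each show fluorescence over background unusually high for their array block, chance value under 7%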
mut p53 SMM = mutant p53 (human) binding; actives 0.4% (n = 17,000); calls only; AID 624136; small molecule microarray binding, anti-GST fluorescence;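 active = compounds whose four printed spots each glow above background more than chance allows, each with a p-value under 7%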
NFkB binder = NF-kappa-B p105 (human) binding. P19838. Small molecule microarray, anti-His fluorescence binding. calls only. actives 1.3% (n = 17,000);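 active = spot fluorescence over background significantly raised, with a chance value under 7% in all four replicate spots of the compound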;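 also: probe protein is his-tagged human p50 processed subunit at 1 µg/ml; raw spot fluorescence signals with no normalization applied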
c-Myc SMM = binders of human c-Myc; AID 624141; calls only; actives 1.5% (n = 17,000); small molecule microarray, His-c-Myc binding, anti-His fluorescence;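 active = spot fluorescence over background with P-value below 7% in all four replicate spots, showing protein binding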;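 also: score is binary with 100 for all four spots passing and 0 otherwise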
Target sequence (P01106 whole entry, looked up): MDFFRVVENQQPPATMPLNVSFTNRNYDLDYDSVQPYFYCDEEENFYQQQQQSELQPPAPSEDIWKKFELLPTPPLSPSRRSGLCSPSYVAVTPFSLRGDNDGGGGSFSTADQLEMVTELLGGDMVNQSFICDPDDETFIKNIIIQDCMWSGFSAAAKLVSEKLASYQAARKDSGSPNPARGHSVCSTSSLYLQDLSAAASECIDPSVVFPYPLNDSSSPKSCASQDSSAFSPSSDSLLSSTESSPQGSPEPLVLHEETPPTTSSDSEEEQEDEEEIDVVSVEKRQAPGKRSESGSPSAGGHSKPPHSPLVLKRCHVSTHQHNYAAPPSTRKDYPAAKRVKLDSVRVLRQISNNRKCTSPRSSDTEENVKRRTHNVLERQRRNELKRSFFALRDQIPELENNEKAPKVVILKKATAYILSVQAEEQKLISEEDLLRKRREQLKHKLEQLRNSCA
An asterisk follows results filed as active; i = inactive; + = active, no number. Only some compounds are listed: those with a hit (about 2.1% of all), similar ones and a draw of the others.

SMILES	STAT3 SMM	mut p53 SMM	NFkB binder	c-Myc SMM
C=CCN1Cc2ccccc2[C@@H]2OC(c3ccc(OCCCO)cc3)=N[C@]2(CCC(=O)OC(C)(C)C)C1=O	i	i	+	i
C=CCNC(=O)[C@H]1[C@@H]2C(=O)O[C@@H](c3ccccc3)[C@@H](c3ccccc3)N2[C@@H](c2ccc(O)cc2)[C@]12C(=O)N(C(=O)OCCOC)c1ccccc12	i	i	i	i
O=S(=O)(Nc1cccnc1)c1cccc(S(=O)(=O)c2ccc(Cl)c(Cl)c2)c1	i	i	i	i
O=C(O)CCCC(=O)Nc1ccc(Br)cc1C(=O)O	i	i	+	+
COc1cc2c(cc1O)C(C1CC1)N(C)CC2 (stereo not drawn)	i	i	i	i
CCOC(=O)c1sc(NC(=O)C(C)(C)Oc2ccc(Cl)cc2)c(C#N)c1C	i	i	i	i
Cc1ccc(OCC(=O)Nc2nc(C)cc(C)n2)cc1	i	i	i	i
CC(C)NC(=O)N(C)C[C@H]1OCCCC[C@H](C)Oc2ccc(NC(=O)CCC(F)(F)F)cc2C(=O)N([C@H](C)CO)C[C@@H]1C	i	i	+	+
COC(=O)c1c(NC(=O)CSc2nnc3ccccn23)sc(C)c1C	i	i	i	i
C[C@H]1CN([C@@H](C)CO)C(=O)Cc2cc(NS(=O)(=O)c3ccc(Cl)cc3)ccc2O[C@H]1CN(C)CC1CCCCC1	i	i	i	i
C[C@@H]1CCCCO[C@H](CN(C)C(=O)CCC(F)(F)F)[C@H](C)CN([C@@H](C)CO)C(=O)c2cc(NC(=O)Cc3ccccc3)ccc2O1	i	i	+	+
COc1ccc(CCNC(=S)Nc2ccncc2)cc1OC	i	i	i	i
C[C@@H]1CN([C@@H](C)CO)C(=O)c2cc(NC(=O)CCC(F)(F)F)ccc2O[C@@H](C)CCCCO[C@@H]1CN(C)C(=O)CCC(F)(F)F	i	i	+	+

Compound activity (PubChem)
